Test results from PubChem BioAssay (NCI).
About 79,000 compounds went through this panel and 15% of them were active in at least one assay; those are over-represented in the sample as a whole. Activity calls are given as the source filed them. Cut-off read from the data, not from the text of the source: active = growth inhibition above about 70%; inactive = the rest.

Experiments:
[1] = NCI Yeast Anticancer Drug Screen. Data for the rad50 strain (AID 155);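 note: 0% = growth of vehicle-only cultures of the same strain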; conditions: S. cerevisiae rad50 strain growth inhibition, active compounds read high
How it was run: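 Cells are treated with compound, grown, and their growth is then scored against vehicle-only cultures of the same repair-deficient yeast strain.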

[2] = NCI Yeast Anticancer Drug Screen. Data for the mec2-1 strain (AID 157); conditions: S. cerevisiae mec2-1 strain, active compounds read high
How it was run: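 Cells of the genetically defined mec2-1 yeast strain are incubated with test compound. Inhibition of growth is calculated against vehicle-treated controls.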

[3] = NCI Yeast Anticancer Drug Screen. Data for the sgs1 mgt1 strain (AID 161);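 note: 0% = growth of cultures given vehicle only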; conditions: S. cerevisiae sgs1 mgt1 strain, active compounds read high
How it was run: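 Test agents were incubated with a DNA-repair-mutant yeast strain. Growth was then read and compared against vehicle-treated controls.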

[4] = NCI Yeast Anticancer Drug Screen. Data for the cln2 rad14 strain (AID 165);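 note: 0% = growth equal to vehicle treated cultures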; conditions: S. cerevisiae cln2 rad14 strain, active compounds read high
How it was run: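 The screen exposed genetically defined yeast (cln2 rad14) to test compounds and scored growth inhibition relative to vehicle-treated controls.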

[5] = NCI Yeast Anticancer Drug Screen. Data for the bub3 strain (AID 167); conditions: S. cerevisiae bub3 mutant strain, active compounds read high
How it was run: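 Part of a panel of yeast mutants defective in DNA damage repair or cell cycle regulation. Each strain is grown with compound, and inhibition is calculated relative to solvent-treated cultures.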

[6] = NCI Yeast Anticancer Drug Screen. Data for the mlh1 rad18 strain (AID 175); conditions: S. cerevisiae mlh1 rad18 strain growth inhibition, active compounds read high
How it was run: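 Compound-treated yeast growth, normalised to vehicle controls. Strain bears defined DNA repair mutations.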

[7] = at 5.0 µM (retest, dose inferred, filed as 0.5)
[8] = at 50.0 µM (retest, dose inferred, filed as 5.0)

Measured: growth inhibition

COc1cc(C/C(=C/c2ccc(OC)c3occc23)[N+](=O)[O-])cc(OC)c1OC
inactive: [1]; [7] 18% | [2]; [7] 29% | [3]; [7] 31% | [4]; [7] 4% | [4]; at 50.0 µM 64.8% | [5]; [7] 12% | [5]; at 50.0 µM 60.7% | [6]; [7] 23%
active: [1]; [8] 100% | [1]; at 50.0 µM 70.6% | [2]; [8] 100% | [2]; at 50.0 µM 82.8% | [3]; [8] 99% | [3]; at 50.0 µM 82.9% | [4]; [8] 99% | [5]; [8] 97% | [6]; [8] 100% | [6]; at 50.0 µM 87.2%

OCCC1CCN(CC/C=C2/c3ccc(F)cc3Sc3ccc(C(F)(F)F)cc32)CC1
inactive: [1]; [7] 26% | [1]; [8] 59% | [1]; at 50.0 µM 37.4% | [2]; [7] 7% | [2]; [8] 45% | [2]; at 50.0 µM 62.9% | [3]; [7] 21% | [3]; [8] 68% | [4]; [7] 18% | [4]; [8] 52% | [5]; [7] 4% | [5]; [8] 38% | [5]; at 50.0 µM 64.5% | [6]; [7] 24% | [6]; [8] 56%
active: [3]; at 50.0 µM 82.6% | [4]; at 50.0 µM 71.4% | [6]; at 50.0 µM 88.2%

Cc1ccc(S(=O)(=O)C(C#N)(CCC(=O)/C=C/c2ccccc2)CCC(=O)/C=C/c2ccccc2)cc1
inactive: [1]; [7] 1% | [1]; [8] 6% | [1]; at 50.0 µM 16.2% | [2]; [7] -4% | [2]; [8] 35% | [2]; at 50.0 µM 2.35% | [3]; [7] 2% | [3]; [8] -2% | [3]; at 50.0 µM 26.9% | [4]; [7] 3% | [4]; [8] 4% | [5]; [7] -3% | [5]; [8] -2% | [5]; at 50.0 µM -9.3% | [6]; [7] 1% | [6]; [8] -28% | [6]; at 50.0 µM 20%
active: [4]; at 50.0 µM 77.3%

Nc1ccccc1-c1nc2c(ccc3ccccc32)[nH]1
active: [1]; at 50.0 µM 79.7% | [3]; at 50.0 µM 88.8% | [6]; at 50.0 µM 80.5%
inactive: [1]; [7] -1% | [1]; [8] 10% | [2]; [7] -17% | [2]; [8] -10% | [2]; at 50.0 µM 4.6% | [3]; [7] -16% | [3]; [8] -5% | [4]; [7] 8% | [4]; [8] -10% | [4]; at 50.0 µM 24.6% | [5]; [7] -3% | [5]; [8] 2% | [5]; at 50.0 µM 62.3% | [6]; [7] 0% | [6]; [8] -18%
